HT1080-NT tox – qHTS for induction of synthetic lethality in tumor cells producing 2HG: qHTS for the HT-1080-NT fibrosarcoma cell line | hit rate 1.6% among 360,000 | Potency, µM (series often up to 46.1 µM), for the others: at the highest dose activity, negative = less viability, most hits filed as cytotoxic | HT-1080-NT fibrosarcoma viability, CellTiter-Glo ATP luminescence, 48 h;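 further: NT is the 2HG producing partner of a matched IDH1 knockdown line; 0% = DMSO-treated cells and -100% = media-only wells without cells; nearly all actives have a fitted effect of over 55% in size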
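Toxicity toward the 2HG-producing NT line was scored as %Activity, normalised to DMSO and no-cell wells, from CellTiter-Glo luminescence after 48 hours' treatment.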
HepG2 viability – qHTS for Inhibitors of TGF-b: Cytotox Counterscreen; HepG2 CAGA-GFP viability, ATP luminescence, 18 h; Potency, µM (series often up to 46.1 µM), inactives show at the highest dose activity change, negative = cytotoxicity, most hits filed as cytotoxic; hit rate 0.76% among 410,000; AID 588856, 2011
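CellTiter-Glo luminescence gave cytotoxicity after 18 hours at 37 degrees C. The cells were HepG2 CAGA-GFP in 1% FBS DMEM, stimulated with 500 pg/mL TGF-beta after compound addition. %Activity was normalised to no-cell wells (complete cell-killing) and DMSO (no toxicity), and curves were fitted and classified.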
HT1080 IDH1KD tx – qHTS for induction of synthetic lethality in tumor cells producing 2HG: qHTS for the HT-1080-IDH1KD cell line | hit rate 2% among 360,000 | HT-1080 IDH1 knockdown viability, ATP luminescence, 48 h | Potency, µM (doses to about 46.1 µM), inactives show top-dose activity, negative = toxicity, usual class: cytotoxic;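 further: 0% = DMSO wells and -100% = cell-free medium wells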
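Using the IDH1-knockdown HT-1080 line run in the same batch and compound series as the NT line, viability after 48 h at 37 °C was determined by CellTiter-Glo luminescence and expressed as % activity.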
ATXN2 expr inh – Primary qHTS for Inhibitors of ATXN expression. HEK-293 ATXN2-luciferase reporter, luminescence, 24 h. Potency, µM (series often up to 57 µM), inactives show at the highest dose activity change, negative = inhibition, most hits filed as inhibitors. hit rate 0.72% among 360,000. AID 1745845, 2022; further: on the % scale 0 is the no-effect control and ±100 the full control effect; nearly all actives have a fitted effect of over 55% in size
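ATXN2-luciferase reporter cells (luciferase flanked by upstream and downstream ATXN2 gene portions) were treated 24 h at 37 °C with compounds at up to 57 uM. SteadyGlo luminescence gave expression; GF-AFC fluorescence gave viability.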
ATXN viability – Viability Counterscreen for Primary qHTS for Inhibitors of ATXN expression | Potency, µM (top dose mostly 56.7 µM), most hits filed as cytotoxic | S2 cells (HEK-293 line with an ATXN2-luciferase reporter) viability, CellTiter-Fluor protease fluorescence, 24 h | hit rate 0.49% among 400,000; further: nearly all actives have a fitted effect of over 40% in size
TGFb inhibitor – qHTS for Inhibitors of TGF-b; HepG2 CAGA-GFP TGF-b/SMAD3 reporter, GFP fluorescence, 18 h; TGF-beta stimulated, 500 pg/mL final; Potency, µM (highest dose often 46.1 µM), for inactives: at the highest dose activity, negative = inhibition, actives largely listed as inhibitors; hit rate 1.2% among 410,000; further: on the % scale 0 is the no-effect control and ±100 the full control effect; nearly all actives have a fitted effect of over 65% in size
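TGF-beta reporter screen: HEPG2 CAGA-GFP, 1% FBS, 500 pg/mL TGF-beta final, 18 h; per-cell GFP summed per well; curves fitted and categorized by class.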
Numbers without * were called inactive; i = inactive; ? = inconclusive; . = no result given. The list is not random: actives were taken first. Their share in the collection is about 3.8%. The call rests on the fitted dose curve; in most records, active means well fitted curve in the direction sought with a large enough effect; inconclusive means small, poorly fitted or top-dose-only effect, or another doubt; inactive means no such curve, though single readings can be large; an effect the other way counts as inactive or inconclusive. Potency means the concentration at half of the fitted maximal effect.

SMILES	HT1080-NT tox	HepG2 viability	HT1080 IDH1KD tx	ATXN2 expr inh	ATXN viability	TGFb inhibitor
COC[C@H]1OC(=O)c2coc3c2[C@@]1(C)C1=C(C3=O)[C@@H]2CCC(=O)[C@@]2(C)C[C@H]1OC(C)=O	?	-28.3%	23.1µM*	-23.4%	i	?
CN[C@@H](C)Cc1ccccc1	.	.	.	.	i	.
Cc1cc(C)c(C(=O)CSc2n[nH]c(=O)n2C2CC2)cc1C	-16.3%	-26.1%	31.6µM*	-11.3%	i	-17.1%
Cc1ccc(C[n+]2c(-c3ccc(C)cc3)cc(-c3ccc(C)cc3)cc2-c2ccc(C)cc2)cc1	3.26µM*	-109.5%	2.59µM*	?	.	?
Cc1ccc(C)c(N2CCN(c3ncnc4onc(C)c34)CC2)c1	.	-22.1%	.	?	i	?
COc1ccc(/C=C/C(=O)NC(=S)NCCc2ccc(OC)c(OC)c2)cc1	11.2µM*	6.31µM*	10µM*	?	?	5.62µM*
COc1ccc2oc(-c3cccc(NC(=O)c4ccc(C#N)cc4F)c3)nc2c1	.	-14.6%	.	0.3%	?	9.5%
CCN(C(=O)Cn1c(=O)oc2cc(Cl)ccc21)c1cccc(C(F)(F)F)c1	.	-91.6%	.	-13.9%	i	?
C[C@@H]1[C@H]2Cc3ccc(O)cc3[C@]1(C)CCN2C	.	.	.	.	i	.
COc1ccc(-c2c(C)c3cc(OC(=O)N4CCOCC4)ccc3oc2=O)cc1	.	-25.6%	.	.	.	-4.3%
COc1ccc(OC(=O)N2C/C(=C/c3ccccc3)C(=O)/C(=C\c3ccccc3)C2)cc1	10.3µM*	-5.0%	8.2µM*	?	31.6µM*	?
[Hg+][c]1ccccc1	.	0.562µM*	.	.	.	0.316µM*
O=C1C(=O)c2ccccc2-c2ccccc21	0.92µM*	1.26µM*	1.16µM*	2.51µM*	2.82µM*	1.12µM*
C=C(C=O)C[C@@H]1C[C@H](O)C2OC3C[C@]4(C)OC5/C=C\CC6OC7C(CC=CCC6OC5CCCC4OC3CC2O1)OC1CC2OC3CC(=O)OC3C[C@@H](C)C[C@@]2(C)OC1C[C@@H]7C (some centres undefined)	8.2µM*	.	.	1.58µM*	1.78µM*	?
Cc1cccc(C)c1-n1nnnc1C(CCc1ccccc1)N1CCC2(CC1)C(=O)NCN2c1ccccc1 (centres undefined)	1.3%	-6.6%	2.1%	0.0%	?	8.2%
O=c1c2ccccc2[se]n1-c1ccccc1	23.1µM*	-28.8%	?	?	?	?
CC(C)(C)c1ccc(C(=O)Nc2ccc(NC(=O)c3ccco3)cc2)cc1	10µM*	-39.5%	10µM*	?	i	?
COc1ccc(S(=O)(=O)NCCc2sc3nc(-c4ccc(C)cc4)nn3c2C)cc1F	.	2.6%	.	.	.	?
Cc1cc(N2CCCCC2)nc2ccc(NC(=O)/C=C/c3ccc(OC(C)C)cc3)cc12	.	-23.1%	.	-10.3%	i	?
O=C(COc1ccc2ccccc2c1)N1CCN(Cc2c[nH]c3ccccc23)CC1	-28.1%	12.6µM*	?	?	?	?
O=C(CN1CCN(C(=O)CNC(=O)c2ccc(-c3ccccc3)cc2)CC1)Nc1ccccc1Cl	?	-25.6%	?	.	?	-9.4%
COc1ccc(Nc2c(-c3cc(Br)ccc3O)nc3ncccn23)cc1OC	.	4.7%	.	-3.3%	?	32.2%
O=C(COc1ccc(Br)cc1)N1CCN(C2CCCC2)CC1	-0.8%	-5.1%	-4.0%	1.6%	i	0.9%
Cc1cccc(OC(=O)N2CCOCC2)c1	2.7%	-3.5%	2.5%	-5.2%	i	5.8%
COc1cc2cc(c1Cl)N(C)C(=O)C[C@H](OC(=O)C(C)C)[C@]1(C)O[C@H]1[C@H](C)[C@@H]1C[C@@](O)(NC(=O)O1)[C@H](OC)C=CC=C(C)C2	.	.	.	-27.8%	.	.
SMILES	HT1080-NT tox	HepG2 viability	HT1080 IDH1KD tx	ATXN2 expr inh	ATXN viability	TGFb inhibitor
O=C(COc1ccc(Br)cc1)N1CCN(Cc2c[nH]c3ccccc23)CC1	-2.8%	-62.9%	-7.2%	-7.0%	i	11.2µM*
Cc1ccc(NC(=O)c2cc(-c3cc(Cl)ccc3C)n[nH]2)cc1NS(C)(=O)=O	?	-31.9%	?	?	10µM*	-9.9%
O=C(O)c1cccs1	.	15.6%	.	.	.	5.3%
C[N+]1(CCF)[C@@H]2CC[C@H]1CC(OC(=O)C(O)(c1ccccc1)c1ccccc1)C2 (some centres undefined)	.	.	.	3.9%	i	.
O=C(c1ccc2c(c1)N(Cc1ccc(F)cc1Cl)C(=O)c1ccccc1S2)N1CCC2(CC1)OCCO2	.	-19.1%	.	.	.	11.2µM*
Cc1ccccc1-[n+]1c(-c2ccccc2)cc(-c2ccccc2)cc1-c1ccccc1	7.31µM*	-31.9%	7.31µM*	?	12.6µM*	?
COc1ccc(C(=O)OCC(=O)Nc2ccc([N+](=O)[O-])cc2OC)c(O)c1	2.7%	-1.7%	26.8%	?	?	4.9%
C/C(=N\Nc1ccccc1)c1c(O)n(Cc2ccccc2)c(=O)[nH]c1=O	?	17.0%	?	-19.6%	i	-1.9%
O=C(CCCc1ccc(N(CCCl)CCCl)cc1)NCc1ccccc1	?	-18.3%	23.1µM*	.	i	-9.5%
CCOC(=O)c1cccc(NC(=O)c2cnc(N3CCCCC3)c3ccccc23)c1	.	-21.4%	.	.	.	?
COc1ccc(CN2CCN(C(=O)COc3ccc4ccccc4c3)CC2)c(OC)c1	?	-16.3%	?	-28.7%	i	-29.2%
